The results in this text go back to PubChem BioAssay (NCATS).

Several values for one entry are separate records, joined by “and”; a condition that tells them apart may be missing. Identical values can stand only once. Results filed as inconclusive are left out. Activity calls are given as the source filed them. Unless noted, the call rests on the fitted dose curve; in most records, active means well fitted cell-killing curve with a large enough effect; inconclusive means small, poorly fitted or top-dose-only effect; inactive means flat fitted curve, though single readings scatter.

Assay [1] can be described thus: Cell Viability - LYMP2-025 (AID 976).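 Further: series mostly up to about 92 µM; plate controls were DMSO only for no effect and tetraoctylammonium bromide control for full effect.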 In a few lines:
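In qHTS format, LYMP2-025 lymphoblastoid cells in complete culture medium received compound for 24 hr; ATP-based CellTiter-Glo signal gave viability, with AC50 derived by Hill equation.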

Assay [2] can be described thus: Cell Viability - LYMP2-002 (AID 977).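 Further: series mostly up to about 92 µM; compound exposure lasted 24 h at 37 °C; plate controls were DMSO only for no effect and 92 µM tetraoctylammonium bromide for full effect.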 The method, boiled down: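 Cytotoxicity is scored as concentration-dependent loss of cellular ATP in a human lymphoblastoid line after 24 hr compound treatment at 37 C. AC50 is obtained by modelling concentration-response data with the Hill equation.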
A short description of assay [3]: Cell Viability - LYMP2-006 (AID 978).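 Further: series mostly up to about 92 µM; cells exposed to compound for 24 hours; on the % scale 0 is the no-effect control and ±100 the full control effect; nearly all actives have a fitted effect of over 60% in size.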 The method, boiled down: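 Human lymphoblastoid cells (LYMP2-006), 2500/well in complete medium, were treated with compound for 24 hr at 37 C. Cellular ATP was read by CellTiter-Glo luminescence after 30 min, and AC50 values came from Hill-equation fits of concentration-response data.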
Assay [4] is described as follows: Cell Viability - LYMP2-007 (AID 979).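 Further: cells exposed to compound for 24 h before reading; 0% = DMSO only and the negative end = 92 µM tetraoctylammonium bromide; nearly all actives have a fitted effect of over 60% in size.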 The method, boiled down:
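Acute toxicity is scored as a concentration-dependent fall in intracellular ATP in human lymphoblastoid cells treated 24 hr at 37 C, measured by luciferase luminescence; Hill-equation modelling yields AC50.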

Assay [5] is described as follows: Cell Viability - LYMP2-008 (AID 980). Further: on the % scale 0 is the no-effect control and ±100 the full control effect; nearly all actives have a fitted effect of over 60% in size. In a few lines:
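Acute cytotoxicity is scored as concentration-dependent loss of cellular ATP in a human lymphoblastoid line after 24 hr treatment at 37 C. ATP is quantified by luciferase luminescence.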

A short description of assay [6]: Cell Viability - LYMP2-010 (AID 981).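 Further: cells exposed to compound for 24 hours at 37 °C; on the % scale 0 is the no-effect control and ±100 the full control effect; nearly all actives have a fitted effect of over 55% in size.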 In a few lines:
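Acute toxicity is scored as a concentration-dependent loss of cellular ATP in human lymphoblastoid cells after 24 hr compound exposure in complete medium. Tetraoctylammonium bromide is the positive control.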

Assay [7] can be described thus: Cell Viability - LYMP2-012 (AID 982).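 Further: cellular ATP by luciferase luminescence where a drop means cytotoxicity; cells exposed to compound for one day before reading; 0% = DMSO only and full loss = 92 µM tetraoctylammonium bromide; nearly all actives have a fitted effect of over 55% in size.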
Assay [8] is described as follows: Cell Viability - LYMP2-014 (AID 983).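 Further: series mostly up to about 92 µM; plate controls were DMSO only for no effect and 92 µM tetraoctylammonium bromide for full effect; nearly all actives have a fitted effect of over 50% in size.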 The method, boiled down: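 Decrease in intracellular ATP after 24 hr treatment at 37 C, measured by luciferase luminescence, indicated cytotoxicity. Concentration-response data were fitted with the standard Hill equation to give AC50.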
Assay [9] is described as follows: Cell Viability - LYMP2-016 (AID 984).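 Further: cells exposed to compound for 24 hours at 37 °C; on the % scale 0 is the no-effect control and ±100 the full control effect; nearly all actives have a fitted effect of over 55% in size.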 The method, boiled down:
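Human lymphoblastoid LYMP2-016 cells, 2500 per well, treated with compounds for 24 h at 37 C. Viability read as intracellular ATP by CellTiter-Glo luminescence after 30 min at room temperature; AC50 from Hill fits of concentration-response.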

Assay [10] is described as follows: Cell Viability - LYMP2-018 (AID 985).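 Further: compound exposure lasted 24 hr at 37 °C; plate controls were DMSO only for no effect and tetraoctylammonium bromide at 92 µM for full effect; nearly all actives have a fitted effect of over 50% in size.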 In a few lines:
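Acute cytotoxicity is scored as a concentration-dependent drop in intracellular ATP after 24 hr exposure of the lymphoblastoid line in complete culture medium, measured by luciferase luminescence. Potency is expressed as AC50 from Hill modelling.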

Assay [11] in a line: Cell Viability - LYMP2-020 (AID 986).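 Further: series mostly up to about 92 µM; plate controls were DMSO only for no effect and tetraoctylammonium bromide at 92 µM for full effect; nearly all actives have a fitted effect of over 55% in size.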 The method, boiled down: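 Acute cytotoxicity in a human lymphoblastoid line is scored as a concentration-dependent fall in cellular ATP after 24 hr at 37 C in complete medium. The positive control is tetraoctylammonium bromide, and potency is given as Hill-fit AC50.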
Assay [12] in a line: Cell Viability - LYMP2-022 (AID 987). In a few lines: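 Acute toxicity in a human lymphoblastoid line is scored as decreased intracellular ATP after 24 hr compound treatment at 37 C. ATP is measured by CellTiter-Glo luminescence; curves are fitted with the Hill equation to give AC50.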
Assay [13] is described as follows: Cell Viability - LYMP2-024 (AID 988).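 Further: plate controls were DMSO only for no effect and 92 µM tetraoctylammonium bromide for full effect; nearly all actives have a fitted effect of over 60% in size.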 The method, boiled down: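 Acute toxicity is measured as concentration-dependent loss of intracellular ATP in a human lymphoblastoid line treated 24 hours at 37 C. Luciferase luminescence quantifies ATP; AC50 values come from standard Hill-equation modelling.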
Assay [14] is described as follows: Cell Viability - LYMP2-026 (AID 989). Further: on the % scale 0 is the no-effect control and ±100 the full control effect; nearly all actives have a fitted effect of over 50% in size. In a few lines:
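Concentration-dependent loss of intracellular ATP in human lymphoblastoid cells after 24 hr at 37 C, quantified by luciferase luminescence. AC50 derived from standard Hill equation.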

A short description of assay [15]: Cell Viability - LYMP1-002 - Assay at 24 hr (AID 993). Further: on the % scale 0 is the no-effect control and ±100 the full control effect. The method, boiled down:
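qHTS, LYMP1-002 lymphoblastoid, 24 h cpd, 37 C, CellTiter-Glo ATP luminescence; AC50 via Hill eq.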

Assay [16] can be described thus: Cell Viability - LYMP1-002 - Assay at 40 hr (AID 994). The method, boiled down:
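Viability in the human lymphoblastoid line was measured as intracellular ATP via CellTiter-Glo after 40 hr compound exposure. Tetraoctylammonium bromide served as positive control.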

The target of assay [17] is Bile acid receptor (Homo sapiens) (UniProt Q96RI1). As to the kind of experiment: qHTS assay for small molecule agonists of farnesoid X receptor signaling (AID 588527; calls by dose curve;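 further: series mostly up to about 77 µM; 0% = vehicle basal and 100% = reference agonist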). To be noted: HEK293T FXR-UAS-bla, beta-lactamase ratio, 16 h; stronger effect = higher value. In a few lines:
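FXR-UAS-bla HEK293T, 10% dialyzed FBS; cpds up to 92 uM titration, 16 h 37 C; CCF4 dye 2 h RT; fluorescence. Normalized to chenodeoxycholic acid 100 uM (100%) and DMSO (0%); Hill fit gives EC50, efficacy.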
For orientation: Quantitative high-throughput screening tests each substance at several concentrations.

Assay [18] deals with Glucocorticoid receptor (Homo sapiens) (UniProt P04150). Kind of assay: qHTS assay for small molecule agonists of glucocorticoid receptor signaling (AID 588532; active means well fitted curve in the direction sought with a large enough effect in the signal ratio, with a control signal flat; the % refers to the signal ratio;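 further: 100% = dexamethasone at 0.1 µM and 0% = DMSO only wells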). As to conditions: HeLa MMTV-bla, beta-lactamase ratio, agonist, 18 h; stronger effect = higher value; percent of dexamethasone control, DMSO zero. The method, boiled down:
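Agonist-mode qHTS: GRE-driven beta-lactamase in HeLa cells exposed 18 h to titrated compounds (up to 92 uM), then CCF4 ratio read after 2 h at RT; Hill-fitted EC50, efficacy relative to 0.1 uM dexamethasone.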

Assay [19] shares this target. As to the kind of experiment: qHTS assay for small molecule antagonists of glucocorticoid receptor signaling (AID 588533; active means well fitted inhibition curve with a large enough effect in the signal ratio, with a control signal flat, not every such curve was filed as active; the % refers to the signal ratio;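 further: cells stimulated with 2 nM dexamethasone as agonist; on the % scale 0 is the no-effect control and ±100 the full control effect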). In a few lines: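 Antagonist-mode qHTS: compound titrations added to GRE-bla HeLa cells, then dexamethasone 2 nM final; 18 h, 37 C. CCF4 FRET fluorescence normalized to dexamethasone and DMSO; IC50 from Hill fit.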
The target in assay [20] is Peroxisome proliferator-activated receptor delta (Homo sapiens) (UniProt Q03181). As to the kind of experiment: qHTS assay for small molecule agonists of peroxisome proliferator-activated receptor delta signaling (AID 588534; calls by dose curve;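 further: 0% = DMSO basal wells and 100% = positive control agonist at 10 µM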). In a few lines: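 Reporter cells were plated and held 5 hrs at 37 C before compounds were added. After 18 hrs at 37 C, CCF4 dye was loaded for 2 hrs at RT and fluorescence measured.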

A short description of assay [21]: qHTS assay for small molecule antagonists of peroxisome proliferator-activated receptor delta signaling (AID 588535).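 Further: cells co-treated with a PPAR-delta agonist as stimulator during compound exposure.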 As to conditions: HEK293T PPARd-UAS-bla, beta-lactamase FRET ratio, 18 h; 460 nm channel. The method, boiled down: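 Cell-based beta-lactamase assay in antagonist mode: 4000 HEK293T PPAR-delta-UAS-bla cells per well, 5 hr preincubation then 18 hr compound incubation at 37 C. IC50 obtained by Hill equation fitting.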

Assay [22] concerns the target Peroxisome proliferator-activated receptor gamma (Homo sapiens) (UniProt P37231). Kind of assay: qHTS assay for small molecule agonists of peroxisome proliferator-activated receptor gamma signaling (AID 588536; active means well fitted curve in the direction sought with a large enough effect in the signal ratio, with a control signal flat, not every such curve was filed as active; the % refers to the signal ratio;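 further: 0% = DMSO basal wells and 100% = rosiglitazone at 2 µM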). In a few lines: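 PPAR-gamma-UAS-bla HEK293 cells in medium with 1% charcoal/dextran-treated FBS were exposed to compounds for 16 h at 37 C. Beta-lactamase activity was read with CCF4 substrate (405 nm excitation, 460/530 nm emission).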

In assay [23] the target is Vitamin D3 receptor (Homo sapiens) (UniProt P11473). As to the kind of experiment: qHTS assay for small molecule antagonists of vitamin D receptor signaling (AID 588541; calls by dose curve;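 further: receptor activated by calcitriol during compound treatment; series mostly up to about 77 µM; on the % scale 0 is the no-effect control and ±100 the full control effect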). In a few lines:
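Antagonist-mode beta-lactamase reporter assay: HEK293T VDR-UAS-bla cells were exposed to titrated compound alongside 1-alpha,25-dihydroxyvitamin D3 at 3 nM final for 16 h. Values were normalized to the 50 nM agonist control and DMSO basal, with IC50 and efficacy from Hill equation fits.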

Sequence of Glucocorticoid receptor (Homo sapiens) (P04150 whole entry, looked up): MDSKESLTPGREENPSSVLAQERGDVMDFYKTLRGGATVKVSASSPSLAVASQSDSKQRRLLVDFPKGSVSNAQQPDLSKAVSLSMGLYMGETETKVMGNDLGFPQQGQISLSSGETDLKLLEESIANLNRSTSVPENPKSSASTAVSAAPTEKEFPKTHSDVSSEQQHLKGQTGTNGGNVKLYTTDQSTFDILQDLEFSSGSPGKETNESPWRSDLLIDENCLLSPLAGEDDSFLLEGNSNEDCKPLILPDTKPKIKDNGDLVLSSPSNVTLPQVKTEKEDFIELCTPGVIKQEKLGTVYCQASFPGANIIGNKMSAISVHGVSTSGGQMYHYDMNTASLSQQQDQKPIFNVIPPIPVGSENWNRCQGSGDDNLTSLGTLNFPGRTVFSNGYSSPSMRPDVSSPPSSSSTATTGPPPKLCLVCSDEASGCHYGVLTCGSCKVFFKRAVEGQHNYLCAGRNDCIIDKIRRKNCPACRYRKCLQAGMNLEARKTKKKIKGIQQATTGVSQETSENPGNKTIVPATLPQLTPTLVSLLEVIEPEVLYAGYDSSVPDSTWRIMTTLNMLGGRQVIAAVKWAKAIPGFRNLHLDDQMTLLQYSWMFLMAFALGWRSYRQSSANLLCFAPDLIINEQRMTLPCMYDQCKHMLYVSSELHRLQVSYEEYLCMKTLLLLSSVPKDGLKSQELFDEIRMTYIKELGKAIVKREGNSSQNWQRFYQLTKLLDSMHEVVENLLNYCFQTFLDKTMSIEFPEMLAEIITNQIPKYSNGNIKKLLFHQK
Sequence of Vitamin D3 receptor (Homo sapiens) (P11473 whole entry, looked up): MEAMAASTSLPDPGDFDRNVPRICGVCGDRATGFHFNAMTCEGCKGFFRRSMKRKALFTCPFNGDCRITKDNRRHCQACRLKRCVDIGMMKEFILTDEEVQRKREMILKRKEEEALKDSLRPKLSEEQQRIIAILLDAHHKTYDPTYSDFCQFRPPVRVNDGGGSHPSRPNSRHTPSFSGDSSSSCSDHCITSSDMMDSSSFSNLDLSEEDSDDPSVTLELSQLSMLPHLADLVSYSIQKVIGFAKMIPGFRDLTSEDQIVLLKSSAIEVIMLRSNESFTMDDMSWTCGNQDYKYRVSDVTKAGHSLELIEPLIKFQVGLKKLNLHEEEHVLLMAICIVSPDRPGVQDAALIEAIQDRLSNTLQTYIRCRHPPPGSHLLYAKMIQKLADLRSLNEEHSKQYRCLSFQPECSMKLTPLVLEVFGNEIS
Sequence of Peroxisome proliferator-activated receptor delta (Homo sapiens) (Q03181 whole entry, looked up): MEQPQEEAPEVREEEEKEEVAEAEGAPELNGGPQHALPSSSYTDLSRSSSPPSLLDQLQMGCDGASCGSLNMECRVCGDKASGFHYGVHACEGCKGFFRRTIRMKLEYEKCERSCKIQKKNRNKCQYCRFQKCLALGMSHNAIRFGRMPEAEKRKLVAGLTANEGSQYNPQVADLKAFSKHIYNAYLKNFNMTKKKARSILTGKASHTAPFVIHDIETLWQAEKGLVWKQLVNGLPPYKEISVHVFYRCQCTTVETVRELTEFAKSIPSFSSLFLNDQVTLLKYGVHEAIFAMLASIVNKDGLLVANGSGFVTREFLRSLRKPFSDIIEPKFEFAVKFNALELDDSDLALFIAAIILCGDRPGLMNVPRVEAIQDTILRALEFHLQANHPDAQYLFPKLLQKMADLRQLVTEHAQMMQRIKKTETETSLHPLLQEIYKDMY
Sequence of Peroxisome proliferator-activated receptor gamma (Homo sapiens) (P37231 whole entry, looked up): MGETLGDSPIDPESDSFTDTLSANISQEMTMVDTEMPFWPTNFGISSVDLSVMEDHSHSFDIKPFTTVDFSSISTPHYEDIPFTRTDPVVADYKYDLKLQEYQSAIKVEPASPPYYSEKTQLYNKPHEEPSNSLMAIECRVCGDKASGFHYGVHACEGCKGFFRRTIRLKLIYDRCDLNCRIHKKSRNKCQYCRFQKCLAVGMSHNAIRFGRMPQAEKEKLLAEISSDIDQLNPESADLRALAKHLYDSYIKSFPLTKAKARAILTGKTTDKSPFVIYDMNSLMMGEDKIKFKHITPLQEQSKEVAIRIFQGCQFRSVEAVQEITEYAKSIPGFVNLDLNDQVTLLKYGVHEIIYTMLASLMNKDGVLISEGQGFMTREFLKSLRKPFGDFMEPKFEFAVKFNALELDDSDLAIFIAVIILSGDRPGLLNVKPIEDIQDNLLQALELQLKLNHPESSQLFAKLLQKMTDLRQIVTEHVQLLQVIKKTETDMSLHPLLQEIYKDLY
Sequence of Bile acid receptor (Homo sapiens) (Q96RI1 whole entry, looked up): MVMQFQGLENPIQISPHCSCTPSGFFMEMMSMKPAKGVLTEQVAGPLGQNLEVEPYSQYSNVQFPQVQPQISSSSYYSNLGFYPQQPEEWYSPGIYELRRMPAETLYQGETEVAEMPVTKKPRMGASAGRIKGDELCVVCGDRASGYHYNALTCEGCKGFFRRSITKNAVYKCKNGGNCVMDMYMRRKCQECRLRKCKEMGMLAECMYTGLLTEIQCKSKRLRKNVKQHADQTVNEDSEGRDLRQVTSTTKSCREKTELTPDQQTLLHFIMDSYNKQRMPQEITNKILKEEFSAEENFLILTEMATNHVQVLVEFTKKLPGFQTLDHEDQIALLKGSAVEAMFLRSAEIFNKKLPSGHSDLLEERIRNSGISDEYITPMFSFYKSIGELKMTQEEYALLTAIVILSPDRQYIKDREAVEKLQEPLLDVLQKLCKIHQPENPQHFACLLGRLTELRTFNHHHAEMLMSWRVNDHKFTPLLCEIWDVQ

Turning to `Clc1cc(Cl)c(-c2cc(Cl)c(Cl)cc2Cl)cc1Cl`, the Potency result in [1], in [2], in assay [3], in assay [4], in assay [5] and in assay [6] was “inactive” each time. Also, the Potency entry in assay [7], in assay [8], in assay [9], in assay [10], in [11] and in [12] was “inactive” each time. Moreover, the Potency result in [13], in [14], in [15], in assay [16] and in [19] was “inactive” each time. In addition, the activation in [17] is 4.83% (inactive); in assay [18], 0.333% (inactive) and 5.15% (inactive). Besides, the call in assay [20], in [22] and in [23] was inactive. Further, the max response in [21] was 34.2% and 61.4%.
